The source made the active and inactive calls. The calls were made as follows: active = hit-call score of the fitted dose curve at least 0.9, where 1 is the maximum; inactive = score below 0.9.

The experiment in a line: BSK_4H_Eotaxin3: BioMAP Diversity Plus: 4H Assay for Eotaxin 3 Biomarker Activity (AID 2283000). The note with it: primary human endothelial cells (HUVEC); actives raise or lower the signal. The method, then:
BSK_4H is a cell-based, multiplexed-readout assay that uses umbilical vein endothelium, a human vascular primary cell, with measurements taken at 24 hours after chemical dosing in a 96-well plate.BSK_4H_Eotaxin3 is an assay component measured in the BSK_4H assay. It measures Eotaxin-3 antibody related to regulation of gene expression using ELISA technology.Data from the assay component BSK_4H_Eotaxin3 was analyzed into 1 assay endpoint. This assay endpoint, BSK_4H_Eotaxin3, was analyzed with bidirectional fitting relative to DMSO as the negative control and baseline of activity. Using a type of binding reporter, gain or loss-of-signal activity can be used to understand changes in the signaling as they relate to the gene CCL26. Furthermore, this assay endpoint can be referred to as a primary readout, because this assay has produced multiple assay endpoints where this one serves a signaling function. To generalize the intended target to other relatable targets, this assay endpoint is annotated to the cytokine intended target family, where the subfamily is chemotactic factor.
The levels of cell surface (or secreted, indicated by the prefix "s") biomarker endpoints were measured by ELISA. Overt cytotoxicity to cells in confluent adherent cultures (all systems other than the BT system) was assessed by measuring total protein levels using sulforhodamine B (SRB) staining in parallel cultures at the time of biomarker measurements, indicated as SRB endpoints. For proliferation assays for adherent cell types, individual cell types are cultured at sub-confluence and relative cell numbers quantified by SRB staining at time points optimized for each system (48 h: 3C and CASM3C systems; 72 h: BT and HDF3CGF systems; 96 h: SAg system). SRB was performed by staining cells with 0.1% SRB after fixation with 10% TCA and reading wells at 560 nm.Viability and proliferation of PBMC (T cells) was quantified by Alamar Blue reduction for the SAg and BT systems. For PBMC viability (referred to as PBMC Cytotoxicity within the assay endpoint names), cells were plated (75,000/well in a 96-well plate) and then chemical samples added for 1 h before addition of activators, SEB and TSST-1 (20 ng/mL final concentration each). Cells were incubated for 90 h. Then, Alamar Blue (20 uL/well) (Invitrogen, Cat DAL1100) was added for 6 h, and the plates were read with a fluorescence microplate reader at 546/580 nm (excitation/emission). For PBMC proliferation, cells were plated and activated as above but incubated for only 16 h prior to addition of Alamar Blue. Plates were read after 6 h.
For the compound `CC(C)=CCCC(C)=CC=O`, the outcome was inactive.

As for `CC(C)=CCC/C(C)=C/CO`, the outcome was inactive.

Regarding `CCNc1ccccc1`, the result was inactive.

On to `Clc1nc(Cl)c(Cl)c(Cl)c1Cl`, for which the outcome was inactive.

Regarding `CCCCC(CC)COC(=O)CCCCCCCCC(=O)OCC(CC)CCCC` (stereo not given), the result was inactive.

What is called AC50 is the concentration at which the activity in the assay is half-maximal. On to `O=C(O)c1cccc(N(Cc2cccnc2)c2ccc(OC(F)F)c(OC(F)F)c2)c1`, for which the AC50 was 12.9 µM (active).

For `On1ccccc1=S`, the AC50 is 16.1 µM (active).

Turning to `CCc1cc(SCc2sc(-c3ccc(C(F)(F)F)cc3)nc2CN2CCN(c3ccc(OC)cc3)CC2)ccc1OCC(=O)O`, the AC50 is 10.9 µM (active).

Consider `O=C(O)c1cccc(Oc2ccccc2)c1`, for which the outcome was inactive.

Take `O=C(CCCCCCCCc1cccnc1)N1CCC(C=C(c2ccccc2)c2ccccc2)CC1`: the AC50 was 9.64 µM (active).

Regarding `COc1cccc(-c2ccc(/C=C\CN3CCCCCC3)cc2Cl)c1`, the AC50 is 28 µM (active).

Consider `CC/C(=C\C(=N/O)C(N)=O)C(C)[N+](=O)[O-]` (stereo not given), for which the outcome was inactive.

Take `COCCOCCOCCOC`: the result was inactive.

For `COc1ccc2sc(C(=O)Nc3nnn[nH]3)c(OC(C)C)c2c1`, the AC50 is 23.3 µM (active).

As to `O=C1CCC(N2C(=O)c3ccccc3C2=O)C(=O)N1` (stereo not given), the result was inactive.

Turning to `Cn1c(=O)cc(Oc2ccc(F)cc2F)c2cnc(NCC(C)(C)O)nc21`, the outcome was inactive.

On to `CCCCC(CC)COC(=O)c1ccc(C(=O)OCC(CC)CCCC)cc1` (stereo not given), for which the result was inactive.

As to `CNS(=O)(=O)c1cc(C(=O)N2CCC(CCN3C4CCC3CC(n3c(C)nc5ccccc53)C4)(c3cccc(F)c3)CC2)c(Cl)cc1F` (stereo not given), the AC50 was 30.9 µM (active).

As for `Nc1ccc(Nc2ccccc2)cc1`, the AC50 is 3.97 µM (active).

In the case of `CC(=O)c1ccc2c(c1)[C@H](NC(=O)c1ccc(F)cc1)[C@@H](O)C(C)(C)O2`, the result was inactive.

For the compound `Cn1cnc([N+](=O)[O-])c1Sc1ncnc2nc[nH]c12`, the result was inactive.

In the case of `NC(=O)NO`, the result was inactive.

As to `O=c1n(CC2CO2)c(=O)n(CC2CO2)c(=O)n1CC1CO1` (stereo not given), the AC50 was 23.2 µM (active).

Take `COC(=O)CC(=O)OC`: the outcome was inactive.

With `CCn1nc(Cc2ccccc2)cc1C1CCN(C[C@H]2C[C@H](N(C)[C@@H](C(=O)O)C(C)C)C[C@@H]2c2cccc(F)c2)CC1`, the outcome was inactive.

As for `CCCCCCCCCCCCc1ccccc1`, the AC50 is 26.6 µM (active).

Take `O=C(O)c1cc(N=Nc2ccc(S(=O)(=O)Nc3ccccn3)cc2)ccc1O`: the result was inactive.

`CC(C)CCCCCCCOC(=O)CCCCC(=O)OCCCCCCCC(C)C`: the outcome was inactive.

With `COCCOc1cc2cc(C(=O)NC3CCN(C(C)C)CC3)n(CC(=O)Nc3ccc(Cl)cn3)c2cn1`, the result was inactive.

With `CC[C@H](C)C(=O)O[C@H]1C[C@@H](C)C=C2C=C[C@H](C)[C@H](CC[C@@H]3C[C@@H](O)CC(=O)O3)[C@H]21`, the AC50 was 31.5 µM (active).

On to `Cc1ccc(N)cc1O`, for which the AC50 was 20 µM (active).

Turning to `O=C(O)CC(O)C(=O)O` (stereo not given), the result was inactive.

Regarding `O=C(O)CCN(C1(C(=O)NO)CCCC1)S(=O)(=O)c1ccc(Oc2ccc(F)cc2)cc1`, the outcome was inactive.

With `CC(C)(O)c1coc(S(=O)(=O)NC(=O)Nc2c3c(cc4c2CCC4)CCC3)c1`, the outcome was inactive.

As for `CC(C)=CCCC(C)CCO` (stereo not given), the result was inactive.

On to `Cn1c(=O)c2c(ncn2C)n(C)c1=O`, for which the result was inactive.

As to `COc1ccc(-n2nc(C(F)F)cc2-c2ccc(S(C)=O)cc2)cc1` (stereo not given), the result was inactive.

Turning to `O=C1CCCCCN1`, the outcome was inactive.

Regarding `CC(C)CC(C)(O)C#CC(C)(O)CC(C)C` (stereo not given), the outcome was inactive.

Take `CCCCCCc1ccc(O)cc1O`: the AC50 was 32.2 µM (active).

The values are drawn from PubChem BioAssay (EPA / NIEHS).
